Results filed as inconclusive are left out. Calls of active or inactive are those of the source. Unless noted, calls follow the shape of the full dose curve.
Assays:
[1] = Nuclear factor erythroid 2-related factor 2/antioxidant responsive element (Nrf2/ARE) small molecule agonists: qHTS cell viability counter screen in human keratinocytes (AID 1919968; active = well fitted curve in the direction sought with a large enough effect in the repeat runs; an effect the other way counts as inactive or inconclusive; also: nearly all actives have a fitted effect of over 55% in size; also: potency is read from the fitted curve at half-maximal effect); conditions: KeratinoSens HaCaT ARE cells viability, CellTiter-Fluor, 24 h; series mostly up to 92.4 µM
Procedure, shortened: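 Seed 1,500 KeratinoSens cells per well, then incubate 5 h at 37 C/5% CO2. Add compounds in DMSO and incubate 23 h. Add CellTiter-Fluor, wait 1 h and read fluorescence.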

[2] = Nuclear factor erythroid 2-related factor 2/antioxidant responsive element (Nrf2/ARE) small molecule agonists: luciferase reporter gene qHTS assay in human keratinocytes (AID 1919969); conditions: KeratinoSens HaCaT ARE-luciferase, luminescence, 24 h; series mostly up to 92.4 µM; also: nearly all actives have a fitted effect of over 35% in size; also: potency is read from the fitted curve at half-maximal effect
[3] = biological target: KiSS-1 receptor (Homo sapiens) (UniProt Q969F8); assay: Human kisspeptin (KISS1R) small molecule agonists, calcium flux assay in KISS1R-HEK293 cells (AID 1920064; active = well fitted curve in the direction sought with a large enough effect in the repeat runs; an effect the other way counts as inactive or inconclusive); conditions: KISS1R-HEK293, calcium flux fluorescence, agonist; series mostly up to 76.8 µM
KiSS-1 receptor (Homo sapiens), sequence (Q969F8 whole entry, looked up): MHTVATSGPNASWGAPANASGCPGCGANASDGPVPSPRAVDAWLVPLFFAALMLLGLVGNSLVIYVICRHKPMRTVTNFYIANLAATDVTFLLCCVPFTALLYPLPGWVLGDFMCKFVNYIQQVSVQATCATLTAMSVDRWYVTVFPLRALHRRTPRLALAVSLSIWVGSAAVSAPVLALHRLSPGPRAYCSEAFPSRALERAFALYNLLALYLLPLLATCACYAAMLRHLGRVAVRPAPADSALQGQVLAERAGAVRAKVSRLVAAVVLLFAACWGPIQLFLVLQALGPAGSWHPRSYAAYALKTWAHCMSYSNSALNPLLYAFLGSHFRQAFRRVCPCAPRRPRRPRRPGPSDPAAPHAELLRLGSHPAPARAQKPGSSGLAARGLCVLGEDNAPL
Procedure, shortened: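 Cells plated and incubated 18 h; dye added, 1 h at 37 C; compounds in DMSO pinned in; signal read at 480/540 nm every second for 3 min. Each compound tested at 15 concentrations in triplicate.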

[4] = G protein-coupled receptor (GPCR) small molecule agonists, calcium flux assay: HEK293 wild type cell line counter screen (AID 1920065); conditions: HEK293 WT calcium flux, fluorescence, agonist mode; series mostly up to 57.6 µM
Procedure, shortened: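 Counter-screen of the Tox21 10K library for non-specific calcium release: dye-loaded cells received compounds in DMSO and were monitored by kinetic fluorescence (480/540 nm, 3 min). Fifteen concentrations, run in triplicate.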

[5] = p53 small molecule agonists, cell-based qHTS assay with rat liver microsomes: qHTS cell viability counter screen (AID 1963580); conditions: p53RE-bla HCT-116 + rat microsomes, ATP viability, 16 h; series mostly up to 66 µM; also: nearly all actives have a fitted effect of over 45% in size
Procedure, shortened: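 Intracellular ATP, by CellTiter-Glo luminescence, defines viability. HCT-116 p53RE-bla cells, 4,000 per well, were compound-treated in the presence of rat liver microsomes and NADPH for 16 h at 37 C.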

[6] = p53 small molecule agonists, cell-based qHTS assay (AID 1963582; active = well fitted activation curve with a large enough effect in the signal ratio in the repeat runs, not every such curve was filed as active; the % refers to the signal ratio); conditions: HCT-116 p53RE-bla reporter, beta-lactamase FRET ratio, 16 h; series mostly up to 66 µM
Procedure, shortened: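 Quantitative HTS in p53RE-bla cells: after a 5 h settling period, compounds delivered in DMSO were left on cells for 16 h at 37 C, and reporter induction was measured as fluorescence following 2 h substrate loading.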

[7] = biological target: 5-hydroxytryptamine receptor 2A (Homo sapiens) (UniProt P28223); assay: 5-hydroxytryptamine receptor 2A (HTR2A) small molecule antagonists, cell-based qHTS assay (AID 1963586); conditions: HTR2A-CHO cells, DOI-induced calcium flux, fluorescence; series mostly up to 61.5 µM; also: nearly all actives have a fitted effect of over 45% in size
5-hydroxytryptamine receptor 2A (Homo sapiens), sequence (P28223 whole entry, looked up): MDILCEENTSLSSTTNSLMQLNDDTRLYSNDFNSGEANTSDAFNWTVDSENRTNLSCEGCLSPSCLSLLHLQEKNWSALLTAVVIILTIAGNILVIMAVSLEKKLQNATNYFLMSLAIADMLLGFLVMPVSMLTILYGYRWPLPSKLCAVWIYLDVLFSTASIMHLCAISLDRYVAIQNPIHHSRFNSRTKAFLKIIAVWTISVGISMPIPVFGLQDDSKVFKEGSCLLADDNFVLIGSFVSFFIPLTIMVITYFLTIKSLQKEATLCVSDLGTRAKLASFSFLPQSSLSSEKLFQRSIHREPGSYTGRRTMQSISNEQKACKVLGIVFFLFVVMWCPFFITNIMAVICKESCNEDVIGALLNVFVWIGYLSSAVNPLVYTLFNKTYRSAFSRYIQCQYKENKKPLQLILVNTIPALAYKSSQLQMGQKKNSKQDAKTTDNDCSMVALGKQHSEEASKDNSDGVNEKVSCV
Procedure, shortened: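 Antagonist-mode intracellular calcium assay: DOI (4 nM) added after 5 min compound pre-incubation at room temperature to dye-loaded HTR2A-CHO cells. Fluorescence followed for 3 min, sampled every second.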

[8] = biological target: Muscarinic acetylcholine receptor M1 (Homo sapiens) (UniProt P11229); assay: Cholinergic receptor muscarinic 1 (CHRM1) small molecule antagonists, cell-based qHTS assay (AID 1963588); conditions: CHRM1-CHO antagonist mode, calcium flux fluorescence; series mostly up to 61.5 µM; also: nearly all actives have a fitted effect of over 40% in size
Muscarinic acetylcholine receptor M1 (Homo sapiens), sequence (P11229 whole entry, looked up): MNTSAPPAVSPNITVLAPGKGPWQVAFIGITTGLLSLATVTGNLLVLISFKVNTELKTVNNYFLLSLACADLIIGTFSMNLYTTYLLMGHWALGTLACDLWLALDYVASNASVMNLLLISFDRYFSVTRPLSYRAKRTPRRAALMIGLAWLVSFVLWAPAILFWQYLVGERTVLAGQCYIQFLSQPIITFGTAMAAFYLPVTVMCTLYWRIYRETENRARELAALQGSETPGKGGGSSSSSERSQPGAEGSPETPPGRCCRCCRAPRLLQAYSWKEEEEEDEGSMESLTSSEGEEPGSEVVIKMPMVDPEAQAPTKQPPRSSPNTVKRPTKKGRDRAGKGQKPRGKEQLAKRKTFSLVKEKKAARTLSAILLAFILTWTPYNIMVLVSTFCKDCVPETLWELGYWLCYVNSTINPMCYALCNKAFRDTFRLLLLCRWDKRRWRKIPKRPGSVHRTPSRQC
Procedure, shortened: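 CHRM1-CHO calcium-flux assay, antagonist mode. Cells were seeded 18 h, dye-loaded 1 h at 37 C and given compound for 5 min at RT, then acetylcholine was added at 50nM. FDSS fluorescence was read 3 min; 15 concentrations, three runs.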

[9] = biological target: Muscarinic acetylcholine receptor M1 (Homo sapiens) (UniProt P11229); assay: Cholinergic receptor muscarinic 1 (CHRM1) small molecule agonists, cell-based qHTS assay (AID 1963589); conditions: CHRM1-CHO cells, agonist mode, calcium flux fluorescence; series mostly up to 76.8 µM; also: nearly all actives have a fitted effect of over 35% in size
Procedure, shortened: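 Agonist-mode qHTS in CHO cells stably carrying human muscarinic M1. Intracellular calcium is tracked by fluorescence every second after compound transfer; each compound runs at 15 concentrations in three independent runs.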

[10] = biological target: D(2) dopamine receptor (Homo sapiens) (UniProt P14416); assay: Dopamine D2 receptor (DRD2) small molecule antagonists, cell-based qHTS assay (AID 1963595; active = well fitted inhibition curve with a large enough effect in the signal ratio in the repeat runs, with a control signal flat; the % refers to the signal ratio); conditions: HEK293-DRD2 cAMP HTRF antagonist mode; series mostly up to 92.4 µM
D(2) dopamine receptor (Homo sapiens), sequence (P14416 whole entry, looked up): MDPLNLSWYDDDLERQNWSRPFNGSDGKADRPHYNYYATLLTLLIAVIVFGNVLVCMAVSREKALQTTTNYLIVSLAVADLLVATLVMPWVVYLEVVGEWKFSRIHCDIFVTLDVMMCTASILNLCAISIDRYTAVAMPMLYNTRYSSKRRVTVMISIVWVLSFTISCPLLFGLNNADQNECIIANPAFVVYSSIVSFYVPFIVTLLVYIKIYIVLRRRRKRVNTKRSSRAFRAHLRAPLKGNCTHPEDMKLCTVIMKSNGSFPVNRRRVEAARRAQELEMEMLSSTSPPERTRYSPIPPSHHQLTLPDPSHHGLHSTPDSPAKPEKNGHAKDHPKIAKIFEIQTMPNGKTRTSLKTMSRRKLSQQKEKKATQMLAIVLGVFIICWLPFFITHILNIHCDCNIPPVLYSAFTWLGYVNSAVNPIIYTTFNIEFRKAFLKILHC
Procedure, shortened: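 HEK293 cells stably expressing DRD2 were preincubated with 0.1 mM Ro20-1724, then with compound for 10 min at room temperature. Cells were stimulated with 200 nM NKH477 plus 12 nM quinpirole for 30 min, and cAMP was read by HTRF.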

[11] = p53 small molecule agonists, cell-based qHTS assay with human liver microsomes: qHTS cell viability counter screen (AID 1963579); conditions: p53RE-bla HCT-116 viability, ATP luminescence, 16 h, HLM; series mostly up to 66 µM; also: nearly all actives have a fitted effect of over 45% in size
Procedure, shortened: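 Viability of p53RE-bla cells is measured as CellTiter-Glo luminescence following a 16 h, 37 C incubation with compound, liver microsomes from human donors and NADPH.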

[12] = p53 small molecule agonists, cell-based qHTS assay: qHTS cell viability counter screen (AID 1963581); conditions: p53RE-bla HCT-116 viability, ATP luminescence, 16 h; series mostly up to 66 µM; also: nearly all actives have a fitted effect of over 45% in size
Procedure, shortened: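 Cells: HCT-116 with p53 response element-driven beta-lactamase. Treatment: 16 h, 37 C, compounds in DMSO. Read: CellTiter-Glo luminescence after 30 min RT.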

[13] = biological target: 5-hydroxytryptamine receptor 2A (Homo sapiens) (UniProt P28223); assay: 5-hydroxytryptamine receptor 2A (HTR2A) small molecule agonists, cell-based qHTS assay (AID 1963587); conditions: HTR2A-CHO cells, calcium flux fluorescence, agonist mode; series mostly up to 76.8 µM; also: nearly all actives have a fitted effect of over 30% in size; also: potency is read from the fitted curve at half-maximal effect
Procedure, shortened: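 Kinetic calcium-flux fluorescence (2 min, 1 sec intervals) after compound addition in agonist mode. HTR2A-CHO cells were cultured 18 h, then dye-loaded 1 h at 37 C.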

[14] = biological target: D(2) dopamine receptor (Homo sapiens) (UniProt P14416); assay: Dopamine D2 receptor (DRD2) small molecule agonists, cell-based qHTS assay (AID 1963594); conditions: HEK293-DRD2 cAMP HTRF, agonist mode, 30 min; series mostly up to 92.4 µM; also: nearly all actives have a fitted effect of over 35% in size
Procedure, shortened: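 cAMP accumulation in DRD2-HEK293 cells measured by HTRF after 1 h detection; compounds added 10 min before NKH477 (200nM […]) forskolin-analogue stimulation, 30 min at room temperature, with Ro20-1724 present at 0.1 mM final.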

[15] = cAMP Responsive Elements (CRE) small molecule agonists, cell-based qHTS assay (AID 1963590); conditions: CRE-bla HEK293T, beta-lactamase FRET ratio, 3 h; series mostly up to 92.4 µM
Procedure, shortened: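 Agonist mode qHTS in CRE-bla HEK 293T cells: compounds dosed from DMSO for 3 h at 37 C/5% CO2, followed by LiveBLAzer B/G FRET substrate for 2 h at room temperature.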

[16] = cAMP Responsive Elements (CRE) small molecule antagonists, cell-based qHTS assay (AID 1963591; active = well fitted inhibition curve with a large enough effect in the signal ratio in the repeat runs, not every such curve was filed as active; the % refers to the signal ratio); conditions: CRE-bla HEK293T, beta-lactamase FRET ratio; series mostly up to 92.4 µM
Procedure, shortened: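 Antagonist mode: test compounds are co-incubated with the adenylyl cyclase activator NKH477 (0.25 uM final) on CRE-bla HEK293T cells for 3 h at 37 °C, followed by LiveBLAzer substrate loading.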

[17] = biological target: Beta-2 adrenergic receptor (Homo sapiens) (UniProt P07550); assay: Adrenergic beta2 receptor (ADRB2) small molecule antagonists, cell-based qHTS assay (AID 1963592); conditions: CHO-ADRB2 cells, isoproterenol-stimulated cAMP HTRF ratio, 0.5 h; series mostly up to 92.4 µM; also: nearly all actives have a fitted effect of over 50% in size
Beta-2 adrenergic receptor (Homo sapiens), sequence (P07550 whole entry, looked up): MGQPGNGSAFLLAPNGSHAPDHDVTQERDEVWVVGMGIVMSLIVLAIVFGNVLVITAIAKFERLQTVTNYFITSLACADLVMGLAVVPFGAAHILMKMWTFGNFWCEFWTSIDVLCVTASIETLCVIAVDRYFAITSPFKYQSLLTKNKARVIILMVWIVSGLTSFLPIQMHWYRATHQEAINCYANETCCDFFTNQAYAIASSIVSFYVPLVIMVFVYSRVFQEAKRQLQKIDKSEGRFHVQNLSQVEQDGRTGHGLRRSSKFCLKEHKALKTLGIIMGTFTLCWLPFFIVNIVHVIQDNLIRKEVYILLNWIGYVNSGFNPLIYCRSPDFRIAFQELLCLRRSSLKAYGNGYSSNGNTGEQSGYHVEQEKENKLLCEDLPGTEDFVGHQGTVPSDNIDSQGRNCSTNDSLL
Procedure, shortened: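 Cells (CHO, stable ADRB2 overexpression) incubated 18-20hr at 37C; compounds added from DMSO; agonist mix (1nM isoproterenol, 100uM IBMX, 25uM Ro-20-1724) added; 0.5hr RT; d2-cAMP and anti-cAMP-cryptate added; 1hr RT; 665/615 nm read.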

[18] = p53 small molecule agonists, cell-based qHTS assay with human liver microsomes (AID 1963577); conditions: HCT-116 p53RE-bla with human liver microsomes, ratio, 16 h; series mostly up to 66 µM;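 also: p53 response element beta-lactamase reporter cells with liver microsomes plus NADPH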
Procedure, shortened: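 HLM-supplemented p53RE-bla reporter assay: 16 h compound exposure at 37 C, microsomes and NADPH each 0.5 mg/mL final, read by fluorescence intensity.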

[19] = biological target: Gonadotropin-releasing hormone receptor (Homo sapiens) (UniProt P30968); assay: Human gonadotropin-releasing hormone receptor (GnRHR) small molecule agonists, calcium flux assay in GnRHR-HEK293 cells (AID 1920063); conditions: calcium flux fluorescence, agonist mode; series mostly up to 57.6 µM; also: nearly all actives have a fitted effect of over 35% in size
Gonadotropin-releasing hormone receptor (Homo sapiens), sequence (P30968 whole entry, looked up): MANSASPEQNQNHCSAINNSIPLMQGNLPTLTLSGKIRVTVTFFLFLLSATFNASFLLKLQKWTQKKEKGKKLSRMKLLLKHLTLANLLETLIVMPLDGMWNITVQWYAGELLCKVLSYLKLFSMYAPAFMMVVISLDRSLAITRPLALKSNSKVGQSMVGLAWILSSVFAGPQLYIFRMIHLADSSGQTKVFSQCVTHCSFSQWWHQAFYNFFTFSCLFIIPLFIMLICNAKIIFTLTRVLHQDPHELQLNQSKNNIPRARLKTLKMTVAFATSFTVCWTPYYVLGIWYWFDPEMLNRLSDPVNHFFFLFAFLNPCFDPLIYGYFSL
Procedure, shortened: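 Cells: HEK293 stably expressing human GnRHR. Steps: overnight (18 h) culture, 1 h calcium dye loading at 37 C, compound addition, kinetic fluorescence read at 480/540 nm. Each compound tested at 15 concentrations in triplicate.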

[20] = p53 small molecule agonists, cell-based qHTS assay with rat liver microsomes (AID 1963578); conditions: HCT-116 p53RE-bla, beta-lactamase ratio, 16 h; series mostly up to 66 µM
Procedure, shortened: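 Quantitative HTS of the Tox21 10K library: p53RE-bla cells, rat liver microsomes plus NADPH at 0.5 mg/mL final each, 16 h at 37 C, beta-lactamase fluorescence detection.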

Measured: Potency

CCOP(=O)(NC(C)C)Oc1ccc(SC)c(C)c1 (centres undefined)
inactive: [1] | [3] | [4] | [5] | [6] | [7] | [8] | [9] | [10]
active: [2] 15.4 µM

O=C(Nc1ccc(F)cc1F)c1cccnc1Oc1cccc(C(F)(F)F)c1
inactive: [1] | [2] | [3] | [4] | [11] | [5] | [12] | [7] | [13] | [8] | [9] | [14] | [10]

COc1nn(C(=O)NS(=O)(=O)c2ccccc2OC(F)(F)F)c(=O)n1C
inactive: [1] | [2] | [3] | [4] | [11] | [5] | [12] | [7] | [8] | [15] | [16] | [17] | [14] | [10]

O=S(=O)(C(Cl)(Cl)Cl)C(Cl)(Cl)Cl
active: [1] 24.3 µM | [2] 8.63 µM | [13] 49 µM
inactive: [3] | [18] | [11] | [12] | [8] | [9] | [16] | [17] | [10]

Clc1ccc(C(Cl)(Cl)Cl)cc1Cl
inactive: [1] | [19] | [3] | [4] | [18] | [20] | [11] | [5] | [12] | [6] | [7] | [13] | [8] | [9] | [15] | [16] | [17] | [14] | [10]

c1ccc(OCC2CO2)cc1 (centres undefined)
inactive: [1] | [19] | [3] | [4] | [18] | [20] | [11] | [5] | [12] | [6] | [7] | [13] | [8] | [9] | [15] | [16] | [17] | [14] | [10]

C#CC(C)(C)O
inactive: [1] | [2] | [3] | [4] | [11] | [5] | [12] | [7] | [13] | [8] | [9] | [15] | [16] | [17] | [14] | [10]

C=CC(=C)C
inactive: [1] | [2] | [3] | [20] | [11] | [5] | [12] | [6] | [7] | [13] | [8] | [9] | [15] | [16] | [17] | [10]
